Laboratory results as given in PubChem BioAssay.

Experiments:
[1] = test system: Botulinum neurotoxin type F light chain protease (Clostridium botulinum); test: Botulinum neurotoxin type F light chain protease inhibition, multiplex microsphere flow cytometry, validation set (AID 588459); details: multiplex microsphere protease substrate cleavage assay, at 10 µM, hits give high values
[2] = molecular target: Botulinum neurotoxin type A (Clostridium botulinum) (UniProt P0DPI0); test: BoNT/A light chain protease inhibitors, biochemical, multiplex microsphere flow cytometry, validation set (AID 588460); details: at 10 µM, hits give high values
Chain of Botulinum neurotoxin type A (Clostridium botulinum) (P0DPI0 whole entry, looked up): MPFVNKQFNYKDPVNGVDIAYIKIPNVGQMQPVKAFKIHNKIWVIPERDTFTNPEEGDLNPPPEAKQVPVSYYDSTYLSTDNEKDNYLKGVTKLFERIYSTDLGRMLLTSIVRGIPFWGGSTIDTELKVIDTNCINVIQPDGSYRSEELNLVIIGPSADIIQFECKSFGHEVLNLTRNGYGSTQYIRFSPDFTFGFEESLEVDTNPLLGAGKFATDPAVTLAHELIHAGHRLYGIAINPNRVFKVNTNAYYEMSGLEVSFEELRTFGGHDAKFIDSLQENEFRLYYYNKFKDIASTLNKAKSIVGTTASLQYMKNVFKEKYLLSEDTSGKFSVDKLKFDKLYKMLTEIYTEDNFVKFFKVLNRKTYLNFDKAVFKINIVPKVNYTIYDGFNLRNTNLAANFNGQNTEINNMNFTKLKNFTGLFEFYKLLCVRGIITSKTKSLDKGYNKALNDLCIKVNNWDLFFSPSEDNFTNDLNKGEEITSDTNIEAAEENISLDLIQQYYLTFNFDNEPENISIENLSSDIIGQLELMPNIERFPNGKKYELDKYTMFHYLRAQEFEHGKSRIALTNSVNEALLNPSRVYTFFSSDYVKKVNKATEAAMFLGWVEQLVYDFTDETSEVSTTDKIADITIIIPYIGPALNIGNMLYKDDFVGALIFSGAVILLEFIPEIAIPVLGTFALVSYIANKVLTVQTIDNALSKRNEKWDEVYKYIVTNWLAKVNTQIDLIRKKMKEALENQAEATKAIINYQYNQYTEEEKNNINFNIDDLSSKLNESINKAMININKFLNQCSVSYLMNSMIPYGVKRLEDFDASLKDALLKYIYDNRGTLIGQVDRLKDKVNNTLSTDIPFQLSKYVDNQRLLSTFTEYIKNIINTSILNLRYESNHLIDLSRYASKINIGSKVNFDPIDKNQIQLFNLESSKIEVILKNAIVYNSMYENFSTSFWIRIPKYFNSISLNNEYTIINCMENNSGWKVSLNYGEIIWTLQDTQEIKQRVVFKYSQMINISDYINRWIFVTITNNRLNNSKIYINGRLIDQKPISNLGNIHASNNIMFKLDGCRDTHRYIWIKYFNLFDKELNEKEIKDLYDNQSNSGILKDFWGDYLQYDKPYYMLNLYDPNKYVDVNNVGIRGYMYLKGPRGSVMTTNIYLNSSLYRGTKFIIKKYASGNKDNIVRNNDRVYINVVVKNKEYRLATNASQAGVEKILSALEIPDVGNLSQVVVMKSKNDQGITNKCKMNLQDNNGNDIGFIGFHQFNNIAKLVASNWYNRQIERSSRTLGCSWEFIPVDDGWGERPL

[3] = molecular target: Lethal factor (Bacillus anthracis) (UniProt P15917); test: Lethal factor protease inhibitors, Bacillus anthracis, multiplex microsphere cleavage assay, validation set (AID 588461); details: flow cytometry, at 10 µM, hits give high values
Chain of Lethal factor (Bacillus anthracis) (P15917 whole entry, looked up): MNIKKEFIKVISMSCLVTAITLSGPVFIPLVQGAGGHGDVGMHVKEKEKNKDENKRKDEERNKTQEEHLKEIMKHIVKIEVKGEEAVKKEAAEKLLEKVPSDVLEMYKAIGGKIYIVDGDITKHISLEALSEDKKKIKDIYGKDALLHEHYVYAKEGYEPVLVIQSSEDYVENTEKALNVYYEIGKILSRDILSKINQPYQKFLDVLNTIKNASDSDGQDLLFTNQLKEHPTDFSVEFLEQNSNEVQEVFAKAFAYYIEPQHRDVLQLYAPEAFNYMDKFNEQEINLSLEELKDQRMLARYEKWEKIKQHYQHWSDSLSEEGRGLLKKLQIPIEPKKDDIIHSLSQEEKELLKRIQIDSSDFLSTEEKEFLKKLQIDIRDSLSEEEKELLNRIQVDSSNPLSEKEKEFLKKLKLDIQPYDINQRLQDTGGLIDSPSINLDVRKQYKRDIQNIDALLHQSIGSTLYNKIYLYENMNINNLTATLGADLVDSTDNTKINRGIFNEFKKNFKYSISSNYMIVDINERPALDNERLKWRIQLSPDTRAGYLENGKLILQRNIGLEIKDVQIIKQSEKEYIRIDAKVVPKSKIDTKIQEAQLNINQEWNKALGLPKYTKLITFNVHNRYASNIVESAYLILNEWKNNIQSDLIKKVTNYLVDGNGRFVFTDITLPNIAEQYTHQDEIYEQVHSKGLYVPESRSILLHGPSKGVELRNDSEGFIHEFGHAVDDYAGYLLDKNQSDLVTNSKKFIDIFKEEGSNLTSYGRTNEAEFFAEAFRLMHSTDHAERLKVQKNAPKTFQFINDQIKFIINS

Measured: inhibition

C#CCOc1ccc2c(C)cc(=O)oc2c1
inactive: [1] -2.9% | [2] -2.2% | [3] 4.6%

CCOC(=O)Cc1c(C)nc(N)[nH]c1=O
inactive: [1] 2.8% | [2] 0.8% | [3] -3.1%

Cc1c2c(nc3c(C)cccc13)OC(C)C2 (stereo unspecified)
inactive: [1] 2.9% | [2] -2.4% | [3] -4.3%

Cc1nc2ccccc2n1CC(=O)NC1CCCC1
inactive: [1] -0.9% | [2] -0.2% | [3] -4.4%

COc1ccc(C(=O)Nc2ccc(OC)c([N+](=O)[O-])c2)cc1Br
inactive: [1] 1.7% | [2] -0.3% | [3] 8.3%

CCOc1ccc2nc(S(N)(=O)=O)sc2c1
inactive: [1] 2% | [2] 0% | [3] 8.4%

CN1CCCN(C(c2ccccc2)c2ccc(Cl)cc2)CC1 (stereo unspecified)
inactive: [1] 3.2% | [2] -1.8% | [3] -8.8%

COc1cc2c3c(c1)C(C)CC(C)(C)N3C(=O)C2=O (stereo unspecified)
inactive: [1] -6.7% | [2] -1.3% | [3] -5.6%

CN(C)CCOc1ccc(Cl)cc1C(C)(C)C
inactive: [1] -7.7% | [2] -2.2% | [3] -7.1%

COc1cc2cc(C(=O)O)[nH]c2c(OC)c1OC
inactive: [1] 0.5% | [2] -0.4% | [3] -3.8%

CCOC(=O)n1c(=O)oc2ccccc21
inactive: [1] 0.5% | [2] 0.5% | [3] -4%

CC(=O)SC1CC2=CC(=O)CCC2(C)C2CCC3(C)C(CCC34CCC(=O)O4)C12 (stereo unspecified)
inactive: [1] 0% | [2] 0.1% | [3] -5.9%
